Measurements as given in the supplement of paper PMC8728848.
Shown is part of a subset that was picked to be rich in the strongest signals.

Columns and labels:
Assay in all cases: glycan array binding signal (z-score within array); higher = stronger binding
Details in all cases: glycan notation: IUPAC condensed, linker removed
[1] = target: Fuc(a1-2)Gal(b1-3)GalNAc(a1-3)[Fuc(a1-2)]Gal(b1-4)GlcNAc
Summary of the method: (§1)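 Negative Z-scores can be read as non-binding. The Z-score is calculated within each array and then averaged across arrays of one protein sequence at different concentrations or buffers and across linkers. Arrays, 3228 in all, were curated from the Consortium for Functional Glycomics database and kept only where the protein sequence was available.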

[2] = target: Fuc(a1-2)Gal(b1-3)GalNAc(b1-3)Gal
Summary of the method: as §1

[3] = target: Fuc(a1-2)Gal(b1-3)GlcNAc(b1-3)Gal(b1-4)Glc
Summary of the method: as §1

[4] = target: Fuc(a1-2)Gal(b1-3)GlcNAc(b1-3)[Neu5Ac(a2-6)Gal(b1-4)GlcNAc(b1-6)]Gal(b1-4)Glc
Summary of the method: as §1

[5] = target: Fuc(a1-2)Gal(b1-4)[Fuc(a1-3)]GlcNAc(b1-2)Man(a1-3)[Fuc(a1-2)Gal(b1-4)[Fuc(a1-3)]GlcNAc(b1-2)Man(a1-6)]Man(b1-4)GlcNAc(b1-4)GlcNAc
Summary of the method: as §1

[6] = target: Fuc(a1-2)Gal(b1-4)[Fuc(a1-3)]GlcNAc(b1-3)GalNAc
Summary of the method: as §1

[7] = target: Fuc(a1-2)[GalNAc(a1-3)]Gal(b1-3)GlcNAc(b1-2)Man(a1-3)[Fuc(a1-2)[GalNAc(a1-3)]Gal(b1-3)GlcNAc(b1-2)Man(a1-6)]Man(b1-4)GlcNAc(b1-4)GlcNAc
Summary of the method: as §1

[8] = target: Fuc(a1-2)[GalNAc(a1-3)]Gal(b1-3)GlcNAc(b1-2)Man(a1-3)[Fuc(a1-2)[GalNAc(a1-3)]Gal(b1-3)GlcNAc(b1-2)Man(a1-6)]Man(b1-4)GlcNAc(b1-4)[Fuc(a1-6)]GlcNAc
Summary of the method: as §1

[9] = target: Fuc(a1-2)[GalNAc(a1-3)]Gal(b1-4)GlcNAc(b1-3)Gal(b1-4)GlcNAc
Summary of the method: as §1

[10] = target: Fuc(a1-3)[Gal(b1-4)]GlcNAc(b1-6)GalNAc
Summary of the method: as §1

[11] = target: Gal(a1-4)Gal(b1-3)GlcNAc(b1-2)Man(a1-3)[Gal(a1-4)Gal(b1-3)GlcNAc(b1-2)Man(a1-6)]Man(b1-4)GlcNAc(b1-4)GlcNAc
Summary of the method: as §1

[12] = target: Gal(a1-4)Gal(b1-4)Glc
Summary of the method: as §1

[13] = target: Gal(b1-3)Gal(b1-4)GlcNAc
Summary of the method: as §1

[14] = target: Gal(b1-3)GalNAc
Summary of the method: as §1

[15] = target: Gal(b1-3)[Fuc(a1-4)]GlcNAc(b1-2)Man(a1-3)[Gal(b1-3)[Fuc(a1-4)]GlcNAc(b1-2)Man(a1-6)]Man(b1-4)GlcNAc(b1-4)GlcNAc
Summary of the method: as §1

[16] = target: Gal(b1-3)[Fuc(a1-4)]GlcNAc(b1-3)Gal(b1-4)GlcNAc
Summary of the method: as §1

[17] = target: Gal(b1-4)GlcNAc(b1-2)Man(a1-3)[Man(a1-6)]Man(b1-4)GlcNAc(b1-4)GlcNAc
Summary of the method: as §1

[18] = target: Gal3S(b1-4)Glc6S
Summary of the method: as §1

[19] = target: GalNAc(b1-3)Gal
Summary of the method: as §1

[20] = target: GalNAc(b1-4)GlcNAc(b1-2)Man(a1-3)[GalNAc(b1-4)GlcNAc(b1-2)Man(a1-6)]Man(b1-4)GlcNAc(b1-4)GlcNAc
Summary of the method: as §1

[21] = target: GlcNAc(a1-4)Gal(b1-4)GlcNAc(b1-3)Gal(b1-4)GlcNAc
Summary of the method: as §1

[22] = target: GlcNAc(b1-2)[GlcNAc(b1-6)]Man(a1-6)[GlcNAc(b1-2)Man(a1-3)]Man(b1-4)GlcNAc(b1-4)GlcNAc
Summary of the method: as §1

[23] = target: GlcNAc(b1-3)[GlcNAc(b1-6)]GalNAc
Summary of the method: as §1

[24] = target: Kdn(a2-3)Gal(b1-4)[Fuc(a1-3)]GlcNAc
Summary of the method: as §1

[25] = target: Kdn(a2-6)Gal(b1-4)GlcNAc
Summary of the method: as §1

[26] = target: Man(a1-2)Man(a1-2)Man(a1-3)Man
Summary of the method: as §1

[27] = target: Man(a1-2)Man(a1-2)Man(a1-6)[Man(a1-3)]Man
Summary of the method: as §1

[28] = target: Man(a1-2)Man(a1-3)[Man(a1-2)Man(a1-6)]Man(a1-6)[Man(a1-2)Man(a1-2)Man(a1-3)]Man
Summary of the method: as §1

[29] = target: Neu5Ac(a2-3)Gal(b1-3)GlcNAc(b1-3)GalNAc
Summary of the method: as §1

[30] = target: Neu5Ac(a2-3)Gal(b1-3)[Neu5Ac(a2-6)]GalNAc
Summary of the method: as §1

[31] = target: Neu5Ac(a2-3)Gal(b1-4)GlcNAc(b1-3)Gal
Summary of the method: as §1

[32] = target: Neu5Ac(a2-3)Gal(b1-4)[Fuc(a1-3)]GlcNAc(b1-3)Gal(b1-4)GlcNAc
Summary of the method: as §1

[33] = target: Neu5Ac(a2-3)Gal(b1-4)[Fuc(a1-3)]GlcNAc(b1-3)Gal(b1-4)[Fuc(a1-3)]GlcNAc(b1-3)Gal(b1-4)[Fuc(a1-3)]GlcNAc
Summary of the method: as §1

[34] = target: Neu5Ac(a2-3)Gal6S(b1-4)GlcNAc
Summary of the method: as §1

[35] = target: Neu5Ac(a2-3)[Neu5Ac(a2-6)]GalNAc
Summary of the method: as §1

[36] = target: Neu5Ac(a2-6)Gal(b1-4)GlcNAc(b1-2)Man(a1-6)[Man(a1-3)]Man(b1-4)GlcNAc(b1-4)GlcNAc
Summary of the method: as §1

[37] = target: Neu5Ac(a2-8)Neu5Ac(a2-8)Neu5Ac(a2-3)Gal(b1-4)Glc
Summary of the method: as §1

[38] = target: Neu5Ac9Ac(a2-3)Gal(b1-3)GlcNAc
Summary of the method: as §1

B1: 3FTT (Staphylococcus aureus), Q5HCZ5 (protein)
chain: MTEKEKMLAEKWYDANFDQYLINERARAKDICFELNHTRPSATNKRKELIDQLFQTTTDNVSISIPFDTDYGWNVKLGKNVYVNTNCYFMDGGQITIGDNVFIGPNCGFYTATHPLNFHHRNEGFEKAGPIHIGSNTWFGGHVAVLPGVTIGEGSVIGAGSVVTKDIPPHSLAVGNPCKVVRKIDNDLPSETLNDETIK
- glycan array binding signal (z-score) [1]: -0.281
- glycan array binding signal (z-score) [2]: 1.06
- glycan array binding signal (z-score) [3]: -0.165
- glycan array binding signal (z-score) [4]: -0.004
- glycan array binding signal (z-score) [5]: 0.815
- glycan array binding signal (z-score) [6]: 1.26
- glycan array binding signal (z-score) [7]: 0.032
- glycan array binding signal (z-score) [8]: 0.227
- glycan array binding signal (z-score) [9]: -0.09
- glycan array binding signal (z-score) [10]: 0.714
- glycan array binding signal (z-score) [11]: -0.237
- glycan array binding signal (z-score) [12]: -0.171
- glycan array binding signal (z-score) [13]: 0.256
- glycan array binding signal (z-score) [14]: -0.105
- glycan array binding signal (z-score) [15]: 19.9
- glycan array binding signal (z-score) [16]: -0.017
- glycan array binding signal (z-score) [17]: -0.261
- glycan array binding signal (z-score) [18]: 0.798
- glycan array binding signal (z-score) [19]: -0.332
- glycan array binding signal (z-score) [20]: 5.95
- glycan array binding signal (z-score) [21]: 0.607
- glycan array binding signal (z-score) [22]: -0.134
- glycan array binding signal (z-score) [23]: -0.288
- glycan array binding signal (z-score) [24]: 0.16
- glycan array binding signal (z-score) [25]: -0.292
- glycan array binding signal (z-score) [26]: -0.082
- glycan array binding signal (z-score) [27]: -0.073
- glycan array binding signal (z-score) [28]: -0.089
- glycan array binding signal (z-score) [29]: -0.066
- glycan array binding signal (z-score) [30]: -0.057
- glycan array binding signal (z-score) [31]: 0.012
- glycan array binding signal (z-score) [32]: 0.162
- glycan array binding signal (z-score) [33]: -0.195
- glycan array binding signal (z-score) [34]: 0.037
- glycan array binding signal (z-score) [35]: 0.223
- glycan array binding signal (z-score) [36]: -0.226
- glycan array binding signal (z-score) [37]: 0.056
- glycan array binding signal (z-score) [38]: -0.153
